In PubChem BioAssay AID1159580 (chemical genetic matrix, 2015):
Screen size: about 5,500 compounds; about 2,000 (36%) were called active. Inconclusive results (about 18%) are left out. Rule as the data show it: active = normalized growth mostly below about 0.91 (no sharp cut-off); inconclusive = no clear call, values can overlap the other calls; inactive = mostly above about 0.92. The list shows a part of the results.

Test: chemical genetic growth profiling, strain panel (AID 1159580);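 also: tested at 20 µM; growth read once vehicle control cultures reached saturation at 30 °C; 1 = growth at the plate median or of vehicle wells; lower values mean less growth of the strain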
Settings: growth OD

Measured: normalized growth

CS(=O)(=O)c1ccc([C@@H](O)[C@@H](CO)NC(=O)C(Cl)Cl)cc1
inactive: S. cerevisiae deletion strains, locus YKL009W, strain mrt4, hits give low values 0.977 | S. cerevisiae deletion strains, locus YKL068W, hits give low values 0.978 | S. cerevisiae deletion strains, locus YKL085W, strain MDH1 (second series), hits give low values 0.988 | S. cerevisiae deletion strains, locus YKL085W, strain MDH1, hits give low values 0.988 | S. cerevisiae deletion strains, locus YKL160W, strain elf1, hits give low values 1.02 | S. cerevisiae deletion strains, locus YKL190W, strain CNB1, hits give low values 0.991 | S. cerevisiae deletion strains, locus YKR001C, strain vps1, hits give low values 0.99 | S. cerevisiae deletion strains, locus YKR026C, strain gcn3, hits give low values 1.03 | S. cerevisiae deletion strains, locus YKR091W, strain srl3, hits give low values 1.01 | S. cerevisiae deletion strains, locus YLL001W, strain dnm1, hits give low values 1 | S. cerevisiae deletion strains, locus YLL026W, hits give low values 1.02 | S. cerevisiae deletion strains, locus YLL041C, strain sdh2, hits give low values 1.02 | S. cerevisiae deletion strains, locus YLR027C, strain aat2, hits give low values 1.01 | S. cerevisiae deletion strains, locus YLR039C, strain RIC1, hits give low values 0.947 | S. cerevisiae deletion strains, locus YLR058C, strain SHM2, hits give low values 0.965 | S. cerevisiae deletion strains, locus YLR102C, strain apc9, hits give low values 0.978 | S. cerevisiae deletion strains, locus YLR113W, strain HOG1, hits give low values 0.998 | S. cerevisiae deletion strains, locus YLR221C, strain rsa3, hits give low values 1.01 | S. cerevisiae deletion strains, locus YLR258W, strain gsy2, hits give low values 1.02 | S. cerevisiae deletion strains, locus YLR262C, strain YPT6 (second series), hits give low values 1.03 | S. cerevisiae deletion strains, locus YLR262C, strain YPT6, hits give low values 0.849 | S. cerevisiae deletion strains, locus YLR268W, strain sec22, hits give low values 0.983 | S. cerevisiae deletion strains, locus YLR320W, strain mms22, hits give low values 0.991 | S. cerevisiae deletion strains, locus YLR330W, strain CHS5, hits give low values 0.982 | S. cerevisiae deletion strains, locus YLR342W, strain FKS1 (second series), hits give low values 1.01 | S. cerevisiae deletion strains, locus YLR342W, strain FKS1, hits give low values 1.01 | S. cerevisiae deletion strains, locus YLR357W, strain rsc2, hits give low values 1 | S. cerevisiae deletion strains, locus YLR370C, strain arc18, hits give low values 1.03 | S. cerevisiae deletion strains, locus YLR371W, strain rom2, hits give low values 0.993 | S. cerevisiae deletion strains, locus YLR384C, strain iki3, hits give low values 1.02 | S. cerevisiae deletion strains, locus YLR418C, strain cdc73, hits give low values 0.98 | S. cerevisiae deletion strains, locus YML016C, strain PPZ1, hits give low values 0.981 | S. cerevisiae deletion strains, locus YML032C, strain rad52, hits give low values 1 | S. cerevisiae deletion strains, locus YML120C, strain ndi1, hits give low values 1.05 | S. cerevisiae deletion strains, locus YML124C, strain tub3, hits give low values 0.993 | S. cerevisiae deletion strains, locus YMR058W, strain fet3, hits give low values 1.03 | S. cerevisiae deletion strains, locus YMR078C, strain ctf18, hits give low values 0.975 | S. cerevisiae deletion strains, locus YMR125W, strain sto1, hits give low values 1.04 | S. cerevisiae deletion strains, locus YMR129W, hits give low values 1.02 | S. cerevisiae deletion strains, locus YMR205C, strain PFK2, hits give low values 1.01 | S. cerevisiae deletion strains, locus YMR223W, strain ubp8, hits give low values 1.02 | S. cerevisiae deletion strains, locus YMR231W, strain pep5, hits give low values 1.03 | S. cerevisiae deletion strains, locus YMR263W, strain SAP30, hits give low values 0.984 | S. cerevisiae deletion strains, locus YMR307W, strain GAS1, hits give low values 1.06 | S. cerevisiae deletion strains, locus YNL067W, strain RPL9B, hits give low values 0.973 | S. cerevisiae deletion strains, locus YNL071W, strain lat1, hits give low values 1.03 | S. cerevisiae deletion strains, locus YNL128W, strain TEP1, hits give low values 0.975 | S. cerevisiae deletion strains, locus YNL153C, strain GIM3, hits give low values 0.981 | S. cerevisiae deletion strains, locus YNL183C, strain NPR1, hits give low values 0.959 | S. cerevisiae deletion strains, locus YNL209W, strain ssb2, hits give low values 1.04 | S. cerevisiae deletion strains, locus YNL233W, strain BNI4, hits give low values 0.99 | S. cerevisiae deletion strains, locus YNL248C, strain rpa49, hits give low values 1.07 | S. cerevisiae deletion strains, locus YNL250W, strain rad50, hits give low values 0.981 | S. cerevisiae deletion strains, locus YNL271C, strain bni1, hits give low values 0.995 | S. cerevisiae deletion strains, locus YNL298W, strain CLA4, hits give low values 0.988 | S. cerevisiae deletion strains, locus YNL307C, strain MCK1, hits give low values 0.985 | S. cerevisiae deletion strains, locus YNL322C, strain KRE1 (second series), hits give low values 1.02 | S. cerevisiae deletion strains, locus YNL322C, strain KRE1, hits give low values 0.983 | S. cerevisiae deletion strains, locus YNR049C, strain mso1, hits give low values 1 | S. cerevisiae deletion strains, locus YNR052C, strain pop2, hits give low values 0.993 | S. cerevisiae deletion strains, locus YOL006C, strain TOP1, hits give low values 0.889 | S. cerevisiae deletion strains, locus YOL012C, strain htz1 1.83 | S. cerevisiae deletion strains, locus YOL147C, strain pex11, hits give low values 0.99 | S. cerevisiae deletion strains, locus YOR001W, strain rrp6, hits give low values 1.03 | S. cerevisiae deletion strains, locus YOR061W, strain CKA2, hits give low values 0.944 | S. cerevisiae deletion strains, locus YOR069W, strain VPS5, hits give low values 0.991 | S. cerevisiae deletion strains, locus YOR070C, strain gyp1, hits give low values 1.03 | S. cerevisiae deletion strains, locus YOR080W, strain dia2, hits give low values 1.02 | S. cerevisiae deletion strains, locus YOR083W, strain WHI5, hits give low values 0.98 | S. cerevisiae deletion strains, locus YOR106W, strain vam3, hits give low values 1.05 | S. cerevisiae deletion strains, locus YOR136W, strain idh2, hits give low values 0.992 | S. cerevisiae deletion strains, locus YOR144C, strain elg1, hits give low values 0.983 | S. cerevisiae deletion strains, locus YOR184W, strain ser1, hits give low values 1.03 | S. cerevisiae deletion strains, locus YOR231W, strain MKK1, hits give low values 0.967 | S. cerevisiae deletion strains, locus YOR265W, strain rbl2, hits give low values 1.03 | S. cerevisiae deletion strains, locus YOR270C, strain vph1, hits give low values 1.12 | S. cerevisiae deletion strains, locus YOR290C, strain snf2, hits give low values 1.04 | S. cerevisiae deletion strains, locus YOR316C, strain cot1, hits give low values 0.975 | S. cerevisiae deletion strains, locus YPL051W, strain arl3, hits give low values 1.02 | S. cerevisiae deletion strains, locus YPL055C, strain LGE1, hits give low values 0.984 | S. cerevisiae deletion strains, locus YPL078C, strain atp4, hits give low values 1.04 | S. cerevisiae deletion strains, locus YPL106C, strain sse1, hits give low values 1.01 | S. cerevisiae deletion strains, locus YPL240C, strain hsp82, hits give low values 1.02 | S. cerevisiae deletion strains, locus YPL241C, strain CIN2, hits give low values 0.968 | S. cerevisiae deletion strains, locus YPL256C, strain CLN2, hits give low values 0.995 | S. cerevisiae deletion strains, locus YPR119W, strain clb2, hits give low values 1 | S. cerevisiae deletion strains, locus YPR141C, strain kar3, hits give low values 0.971 | S. cerevisiae deletion strains, locus YPR163C, strain tif3, hits give low values 1 | S. cerevisiae deletion strains, locus YPR167C, strain met16, hits give low values 0.975 | S. cerevisiae deletion strains, strain wtn01, hits give low values 0.984 | S. cerevisiae strains, strain wild type, hits give low values 0.963
